Experimental data as given in PubChem BioAssay.
Activity calls are given as the source filed them. Unless noted, how the calls were made is not given here.

Legend:
[1] = compounds binding Alexa647 anti-His antibody – biochemical, small-molecule microarray, 635 nm fluorescence, artefact control for SMM control protein annotation, primary screen (AID 1128); settings: higher = more signal;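 further: score merges feature fluorescence with signal-to-noise for each printed compound spot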
[2] = test system: Human papillomavirus type 1a E7 protein (residues 1-88); assay: HPV1a E7 small-molecule binders, primary screen, biochemical, small-molecule microarray, residues 1-88, 635 nm (AID 1129); settings: small-molecule microarray binding, fluorescence 635 nm; higher = more signal
[3] = biological target: Focal adhesion kinase 1 (Homo sapiens) (UniProt Q05397); assay: PTK2 protein binding on printed compound slides – biochemical, small-molecule microarray, 635/667 nm fluorescence, BSA, DTT, primary screen (AID 1130); settings: 635 nm fluorescence, higher = more signal;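 further: composite of spot emission at 667 nm and signal to noise over triplicate slides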
[4] = test system: Fibrinogen (Alexa647-labelled); assay: Alexa647-fibrinogen binding to printed small molecules – biochemical, small-molecule microarray, 635/667 nm fluorescence, artefact control for SMM control-protein annotation, profiling panel (AID 1131); settings: fibrinogen-A647 binding fluorescence, higher = more signal;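 further: z-score merges 667 nm fluorescence with per-spot signal-to-noise over triplicate slides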
[5] = biological target: Follistatin (Homo sapiens) (UniProt P19883); assay: FST protein binding to printed compounds – biochemical, small-molecule microarray, 635/667 nm fluorescence, primary screen (AID 1132); settings: 635 nm fluorescence, higher = more signal
[6] = biological target: Fibroblast growth factor 2 (Homo sapiens) (UniProt P09038); assay: basic fibroblast growth factor binding to printed compounds – biochemical, small-molecule microarray, 635/667 nm fluorescence, primary screen (AID 1133); settings: FGF2, fluorescence 635/667, higher = more signal
[7] = JC-1 mitochondrial potential readout, lung cancer cells – cell-based, A549, JC-1 fluorescence, basal, 24 h, 100 nL, profiling panel (AID 1138); settings: higher = more signal;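 further: A549 lung adenocarcinoma cells under basal conditions with no added stimulus; test concentration not given here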
Lefty1 = Lefty1 protein binding to printed compounds – biochemical, small-molecule microarray, 635/667 nm fluorescence, primary screen (AID 1139); settings: fluorescence 635/667, higher = more signal
[8] = test system: wheat germ agglutinin (Triticum aestivum), Alexa647-labelled; assay: Alexa647-WGA lectin binding to printed small molecules – biochemical, small-molecule microarray, 635/667 nm fluorescence, artefact control for SMM control-protein annotation, profiling panel (AID 1140); settings: WGA-A647 binding, 635 nm fluorescence, higher = more signal;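 further: score merges 667 nm feature emission with signal to noise over triplicate slides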
[9] = biological target: Luciferin 4-monooxygenase (Photinus pyralis) (UniProt P08659); assay: inhibition of purified Photinus pyralis luciferase – biochemical, luminescence, purified enzyme, 2006 set, primary screen (AID 1141); settings: purified firefly luciferase, SteadyGlo luminescence, 30 min; higher = more signal, called active from +8 up or from −8 down;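 further: cell-free assay with purified firefly luciferase at 100 ng per well in PBS; test concentration not given here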
[10] = test system: Wnt5a (protein binding on small-molecule microarray); assay: small molecules binding Wnt5a protein – biophysical, small-molecule microarray, 635/667 nm fluorescence, primary screen (AID 1142); settings: 635 nm fluorescence, higher = more signal;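 further: fluorescence read at 667 nm with signal to noise per printed feature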
[11] = ATP-based viability of Huh7 replicon cells – cell-based, CellTiter-Glo luminescence, basal, 48 h, cytotoxicity control for HCV replication inhibitor project, primary screen (AID 1143); settings: higher = more signal, called active from +8 up or from −8 down;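 further: Huh7 hepatoma cells carrying a hepatitis C replication reporter with no stimulus; test concentration not given here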
[12] = Pseudomonas biofilm growth suppression – PAO1 strain, BacTiter-Glo luminescence, LB-PBS, primary screen (AID 1144); settings: P. aeruginosa PAO1 biofilm, 12 h, higher = more signal
[13] = basal CRE-LacZ reporter activity in PC12 – cell-based, unstimulated, primary screen (AID 1145); settings: no forskolin, luminescence, 4.5 h, higher = more signal, called active from +8 up or from −8 down
[14] = forskolin-driven CRE-LacZ activity in PC12 – cell-based, CRE-LacZ reporter, forskolin-stimulated, primary screen (AID 1146); settings: luminescence, 4.5 h, higher = more signal, called active from +8 up or from −8 down;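 further: PC12 cells with 6xCRE LacZ reporter stimulated by forskolin 10 µM; beta-galactosidase reporter signal reflecting CREB driven transcription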
[15] = biological target: Streptavidin (Streptomyces avidinii) (UniProt P22629); assay: compounds binding control protein streptavidin – biophysical, small-molecule microarray, 635/667 nm fluorescence, artefact control for SMM compound annotation, primary screen (AID 1147); settings: higher = more signal;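 further: signal reflects streptavidin binding to arrayed compounds as a control protein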
[16] = probe aInhba binding on compound microarray – biochemical, small-molecule microarray, 635/667 nm fluorescence, primary screen (AID 1148); settings: higher = more signal;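 further: score merges 667nm spot fluorescence with signal-to-noise for antibody binding to printed compounds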
Torsin-1A (Homo sapiens) [17] = biological target: Torsin-1A (Homo sapiens) (UniProt O14656); assay: TOR1A wild-type binding on microarray – cell lysate, small-molecule microarray, lysate, 635/667 nm, primary screen (AID 1149); settings: COS7 hTOR1A-WT lysate, 635 nm fluorescence, higher = more signal
Torsin-1A (Homo sapiens) [18] = biological target: Torsin-1A (Homo sapiens) (UniProt O14656); assay: torsin A mutant lysate binding on microarrays – cell lysate, small-molecule microarray, COS7 lysate, 635/667 nm fluorescence, primary screen (AID 1150); settings: COS7 hTOR1A mutant lysate, 635 nm fluorescence, higher = more signal;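 further: score pools 667 nm emission and signal to noise measuring lysate protein binding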
[19] = test system: Sonic hedgehog protein (Shh); assay: Sonic hedgehog microarray binding compounds – biochemical, small-molecule microarray, 635/667 nm fluorescence, primary screen (AID 1151); settings: 635 nm fluorescence, higher = more signal;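 further: Shh protein binding to compounds spotted on small-molecule microarray slides; score combines spot fluorescence intensity with signal-to-noise across triplicate slides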

Sequence of Focal adhesion kinase 1 (Homo sapiens) (Q05397 whole entry, looked up): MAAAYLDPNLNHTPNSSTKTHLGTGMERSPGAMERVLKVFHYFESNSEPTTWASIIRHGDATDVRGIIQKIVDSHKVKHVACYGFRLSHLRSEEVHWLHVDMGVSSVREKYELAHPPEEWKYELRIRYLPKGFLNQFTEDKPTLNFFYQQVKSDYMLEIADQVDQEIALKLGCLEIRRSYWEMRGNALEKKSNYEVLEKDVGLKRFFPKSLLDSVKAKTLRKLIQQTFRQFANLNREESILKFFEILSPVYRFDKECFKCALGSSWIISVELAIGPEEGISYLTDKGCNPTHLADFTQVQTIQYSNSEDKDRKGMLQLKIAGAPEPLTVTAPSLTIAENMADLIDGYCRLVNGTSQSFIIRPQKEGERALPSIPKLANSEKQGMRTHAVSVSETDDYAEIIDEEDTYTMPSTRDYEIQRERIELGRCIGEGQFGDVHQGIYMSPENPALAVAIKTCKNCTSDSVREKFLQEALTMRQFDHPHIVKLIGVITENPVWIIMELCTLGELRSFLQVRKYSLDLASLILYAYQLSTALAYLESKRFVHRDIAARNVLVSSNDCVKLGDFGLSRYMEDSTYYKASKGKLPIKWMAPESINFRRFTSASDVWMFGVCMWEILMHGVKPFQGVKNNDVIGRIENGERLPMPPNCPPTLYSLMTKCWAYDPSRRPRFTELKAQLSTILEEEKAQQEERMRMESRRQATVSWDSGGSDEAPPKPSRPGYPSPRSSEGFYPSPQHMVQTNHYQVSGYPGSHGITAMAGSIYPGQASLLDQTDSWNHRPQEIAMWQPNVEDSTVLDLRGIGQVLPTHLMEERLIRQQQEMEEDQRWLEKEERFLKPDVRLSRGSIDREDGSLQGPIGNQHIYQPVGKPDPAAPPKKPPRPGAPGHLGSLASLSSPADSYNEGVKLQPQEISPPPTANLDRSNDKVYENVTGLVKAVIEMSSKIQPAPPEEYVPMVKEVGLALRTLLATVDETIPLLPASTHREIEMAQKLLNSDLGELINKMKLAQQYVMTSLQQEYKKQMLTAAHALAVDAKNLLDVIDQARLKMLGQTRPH
Sequence of Torsin-1A (Homo sapiens) (O14656 whole entry, looked up): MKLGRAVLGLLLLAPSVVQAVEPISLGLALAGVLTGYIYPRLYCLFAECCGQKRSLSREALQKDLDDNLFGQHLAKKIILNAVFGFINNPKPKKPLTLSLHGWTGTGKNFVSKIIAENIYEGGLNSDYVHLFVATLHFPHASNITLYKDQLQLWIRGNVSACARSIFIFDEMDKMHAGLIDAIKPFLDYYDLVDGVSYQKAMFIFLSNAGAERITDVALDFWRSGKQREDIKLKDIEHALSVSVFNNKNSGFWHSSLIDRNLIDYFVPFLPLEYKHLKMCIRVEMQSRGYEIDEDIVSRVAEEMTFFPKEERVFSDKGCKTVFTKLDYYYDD
Sequence of Fibroblast growth factor 2 (Homo sapiens) (P09038 whole entry, looked up): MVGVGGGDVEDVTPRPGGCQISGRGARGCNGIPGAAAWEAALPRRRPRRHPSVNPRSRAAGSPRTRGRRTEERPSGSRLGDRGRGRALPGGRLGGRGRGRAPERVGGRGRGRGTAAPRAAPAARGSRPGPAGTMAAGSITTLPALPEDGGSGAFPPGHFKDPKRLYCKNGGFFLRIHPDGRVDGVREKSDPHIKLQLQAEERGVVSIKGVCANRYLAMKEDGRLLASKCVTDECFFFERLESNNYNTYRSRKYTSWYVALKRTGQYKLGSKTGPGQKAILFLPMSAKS
Sequence of Streptavidin (Streptomyces avidinii) (P22629 whole entry, looked up): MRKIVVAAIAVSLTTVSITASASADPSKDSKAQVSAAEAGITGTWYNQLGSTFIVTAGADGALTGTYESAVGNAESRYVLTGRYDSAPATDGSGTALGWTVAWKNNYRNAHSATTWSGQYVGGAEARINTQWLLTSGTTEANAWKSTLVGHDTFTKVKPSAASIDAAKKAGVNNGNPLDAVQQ
Sequence of Follistatin (Homo sapiens) (P19883 whole entry, looked up): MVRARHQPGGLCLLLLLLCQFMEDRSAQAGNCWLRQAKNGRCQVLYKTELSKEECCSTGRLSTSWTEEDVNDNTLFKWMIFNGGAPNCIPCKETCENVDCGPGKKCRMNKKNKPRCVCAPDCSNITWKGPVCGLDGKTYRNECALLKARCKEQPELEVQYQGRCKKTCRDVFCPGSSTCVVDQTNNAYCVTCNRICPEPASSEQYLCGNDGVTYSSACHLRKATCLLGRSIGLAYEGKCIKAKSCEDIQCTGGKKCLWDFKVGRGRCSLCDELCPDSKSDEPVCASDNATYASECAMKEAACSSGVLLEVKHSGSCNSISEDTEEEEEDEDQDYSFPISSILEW
Sequence of Luciferin 4-monooxygenase (Photinus pyralis) (P08659 whole entry, looked up): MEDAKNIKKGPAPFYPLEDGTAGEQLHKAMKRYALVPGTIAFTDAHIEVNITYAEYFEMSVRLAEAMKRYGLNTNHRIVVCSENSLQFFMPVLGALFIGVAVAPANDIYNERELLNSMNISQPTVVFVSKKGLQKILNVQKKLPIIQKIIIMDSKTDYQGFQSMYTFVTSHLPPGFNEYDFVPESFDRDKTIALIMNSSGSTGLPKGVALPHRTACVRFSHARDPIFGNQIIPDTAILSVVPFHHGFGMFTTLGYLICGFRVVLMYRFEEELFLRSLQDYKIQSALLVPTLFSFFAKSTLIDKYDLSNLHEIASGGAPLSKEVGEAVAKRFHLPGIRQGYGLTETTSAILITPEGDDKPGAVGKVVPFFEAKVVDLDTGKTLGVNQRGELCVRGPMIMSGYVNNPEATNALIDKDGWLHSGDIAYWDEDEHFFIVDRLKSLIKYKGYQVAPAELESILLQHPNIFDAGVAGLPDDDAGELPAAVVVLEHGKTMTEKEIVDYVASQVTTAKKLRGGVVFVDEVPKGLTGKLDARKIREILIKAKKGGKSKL

Structure (SMILES)	composite z-score [1]	composite z-score [2]	composite z-score [3]	composite z-score [4]	composite z-score [5]	composite z-score [6]	z-score [7]	composite z-score (Lefty1)	composite z-score [8]	z-score [9]	composite z-score [10]	z-score [11]	z-score [12]	z-score [13]	z-score [14]	composite z-score [15]	composite z-score [16]	composite z-score (Torsin-1A (Homo sapiens) [17])	composite z-score (Torsin-1A (Homo sapiens) [18])	composite z-score [19]
O=C1O[C@@H](c2ccccc2)[C@@H](c2ccccc2)N2[C@@H](c3ccc(OCCO)cc3)[C@]3(C(=O)Nc4ccccc43)[C@@H](C(=O)Nc3nc4ccccc4s3)[C@H]12	2.11	1.26	0.645	1	1.21	0.79	-2.13	1.28	0.958	-9.09 (active)	0.441	-3.3 (inactive)	-1.78 (inactive)	0.362 (inactive)	-0.278 (inactive)	1.17	0.289	1.05	1.11	1.75
[N-]=[N+]=NCc1ccccc1[C@@H]1OC(c2ccc(OCCCO)cc2)=N[C@]1(Cc1ccccc1)C(=O)N1CCCCC1	2.4	1.2	0.0473	0.39	1.41	1.55	2.06	-0.0101	0.903	-1.22 (inactive)	0.663	-3.77 (inactive)	-0.641 (inactive)	1.56 (inactive)	-0.546 (inactive)	0.466	0.288	-0.451	-0.271	0.0721
COC(=O)[C@@]1(Cc2ccccc2)[C@H]2c3cc(C(=O)N4CCCC4)n(Cc4ccc(C)o4)c3C[C@H]2CN1C(=O)c1ccccc1	0.195	1.22	0.752	-0.809	-0.0668	-0.675	0.337	-0.0201	1.18	-2.68 (inactive)	-0.135	-2.17 (inactive)	-0.544 (inactive)	0.962 (inactive)	1.16 (inactive)	1.15	0.181	0.0769	0.537	-0.21
CO[C@H]1O[C@H](CO)[C@@H](OC(=O)Nc2ccc3c(c2)OCO3)[C@H](OC(=O)Nc2ccccc2)[C@H]1OC(=O)Nc1ccccc1	1.77	1.28	0.927	0.995	1.32	0.924	-0.925	1.29	0.928	-0.546 (inactive)	0.446	-5.46 (inactive)	-0.785 (inactive)	1.16 (inactive)	-2.23 (inactive)	0.869	0.0906	0.487	1.11	1.43
CC(=CC1CCCCC1)[C@@H](NC(=O)c1ccc(C(F)(F)F)cc1)c1ccc(-c2ccccc2)cc1	-0.453	-0.753	-0.708	-0.134	-0.136	-0.58	-0.269	-0.795	0.165	1.25 (inactive)	-0.239	-0.992 (inactive)	-0.019 (inactive)	0.587 (inactive)	0.618 (inactive)	1.03	0.105	-0.514	-0.336	-0.129
